From the supplement of paper PMC12808144
A number with no mark means an inactive call.

Tested on: Mel-DCC-11
Assay: cell viability relative to DMSO control (fraction of DMSO control); higher = less cytotoxic, active = 0.5 or less
Details: 1 µM; 120 h
Summary of the method: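 Three cell types were screened against 315 approved anti-cancer drugs from TargetMol, acoustically pre-spotted in 384-well plates at 1 µM in duplicate over 120 h: NHEM-hTERT immortalized melanocytes (2500/well), patient-derived Mel-DCC-11 and its resistant subline Mel-DCC-11-R (both 1500/well), all in 40 µl per well. The subline was tested alone and with 8 µM of its selecting drug. Viability, measured by luminescence, was normalised to vehicle controls and averaged across duplicates, with ATPlite 1step as the readout.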

Row | SMILES | cell viability
1 | CC(=O)O[C@]1(C(C)=O)CC[C@H]2[C@@H]3CCC4=CC(=O)CCC4=C3[C@@H](c3ccc(N(C)C)cc3)C[C@@]21C [Ulipristal acetate] | 1.31
2 | CCN1CCN(Cc2ccc(Nc3ncc(F)c(-c4cc(F)c5nc(C)n(C(C)C)c5c4)n3)nc2)CC1 [Abemaciclib] | 0.405 (active)
3 | Nc1nc(F)nc2c1ncn2[C@@H]1O[C@H](COP(=O)(O)O)[C@@H](O)[C@@H]1O [Fludarabine Phosphate] | 1.49
4 | N.N.O=C([O-])C[O-].[Pt+2] [Nedaplatin] | 1.19
5 | O=c1cc(-c2ccc(O)cc2)oc2cc(O)cc(O)c12 [Apigenin] | 1.07
6 | C[C@@H]1O[C@@H](OC[C@H]2O[C@@H](Oc3c(-c4ccc(O)c(O)c4)oc4cc(O)cc(O)c4c3=O)[C@H](O)[C@@H](O)[C@@H]2O)[C@H](O)[C@H](O)[C@H]1O [Rutin] | 0.977
7 | O=C(O)C1CSCN1 (stereo not given) [Thioproline] | 1.09
8 | CC(C)CN(C[C@@H](O)[C@H](Cc1ccccc1)NC(=O)O[C@H]1CCOC1)S(=O)(=O)c1ccc(N)cc1 [Amprenavir] | 0.769
9 | CN(CCOc1ccc(CC2SC(=O)NC2=O)cc1)c1ccccn1.O=C(O)/C=C\C(=O)O (stereo not given) [Rosiglitazone maleate] | 1.17
10 | COc1cccc2c1C(=O)c1c(O)c3c(c(O)c1C2=O)C[C@@](O)(C(=O)CO)C[C@@H]3O[C@H]1C[C@H](N)[C@H](O[C@H]2CCCCO2)[C@H](C)O1 [Pirarubicin] | 0.0404 (active)
